Screening results: PubChem BioAssay, National Center for Advancing Translational Sciences (NCATS)
This is a sample that favours compounds with a hit; in the whole collection about 6.9% have one here.
Giardia killer: Giardia lamblia killing. hit rate 0.15% among 340,000. AID 540267. activity change, % at 7.66 µM, hits read low. Giardia lamblia trophozoite viability; in the data active means activity change below about -80%; inconclusive means between about -30% and that limit;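 further: parasites exposed to compound for two days anaerobically before the ATP read; on the % scale 0 is the no-effect control and ±100 the full control effect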
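Luminescent ATP signal served as the viability read-out, measured 15-30 min after adding ATP detection reagent to trophozoites that had been incubated with compounds for 48 hrs at 37 deg C anaerobically at 100 cells/well.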
Vif-A3F inh: Vif-A3F binding inhibition; HeLa A3F-eYFP + Vif (tagged APOBEC3F with the HIV-1 protein that degrades it), YFP fluorescence increase; Potency, µM (titrated, usually from 46.1 µM), inactives show at the highest dose activity, negative = active; hit rate 0.2% among 390,000; further: potency means the concentration at half of the fitted maximal effect; % of control where 0% means no effect; nearly all actives have a fitted effect of over 65% in size
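Fluorescence increase (Ex 488/Em 500-530) after overnight compound treatment at 37 deg C flags inhibition of Vif-driven A3F-eYFP loss in stable HeLa A3F-eYFP/Vif cells seeded overnight beforehand.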
IL-1B inflam inh: inhibitors of inflammasome signaling (IL-1 beta secretion); activity change, % at 57.5 µM; hit rate 4.7% among 360,000; THP-1 LPS/ATP IL-1B secretion, AlphaLISA, 16 h; active compounds read low; in the data active means activity change below about -50%; inconclusive means mostly about -30% to -49%; further: on the % scale 0 is the no-effect control and ±100 the full control effect
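Secreted IL-1B measured by AlphaLISA bead assay after 16 h compound exposure of THP-1 cells; compounds (final up to 57.5 uM) added 1 h before LPS (250 ng/mL) and ATP (1.25 mM) stimulation; lower signal means less secretion.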
Vif-APOBEC3G blk: Vif-A3G binding inhibition; Potency, µM (titrated, usually from 46.1 µM), without a hit: at the top dose activity, negative = active, actives largely listed as inhibitors; HeLa A3G-eYFP + Vif (tagged APOBEC3G with the HIV-1 protein that degrades it), YFP fluorescence, overnight; hit rate 0.076% among 410,000; AID 602310; further: potency means the concentration at half of the fitted maximal effect; on the % scale 0 is the no-effect control and ±100 the full control effect; nearly all actives have a fitted effect of over 60% in size
Target sequence (Q9HC16 whole entry, looked up): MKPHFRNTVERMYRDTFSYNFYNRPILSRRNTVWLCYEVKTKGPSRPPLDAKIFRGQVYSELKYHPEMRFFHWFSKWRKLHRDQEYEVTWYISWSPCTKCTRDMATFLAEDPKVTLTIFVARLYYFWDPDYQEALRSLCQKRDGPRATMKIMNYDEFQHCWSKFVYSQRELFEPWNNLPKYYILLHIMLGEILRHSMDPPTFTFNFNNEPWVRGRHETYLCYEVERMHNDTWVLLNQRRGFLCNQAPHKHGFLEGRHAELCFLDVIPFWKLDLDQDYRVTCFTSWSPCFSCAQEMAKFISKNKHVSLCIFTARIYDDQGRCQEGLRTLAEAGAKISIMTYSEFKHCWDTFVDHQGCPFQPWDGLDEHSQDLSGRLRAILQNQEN
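Read-out is eYFP fluorescence (Ex 488/Em 500-530) from Vif-expressing HeLa A3G-eYFP cells; more signal means A3G escaped Vif-mediated degradation. Cells plated overnight, compound pinned in, incubated overnight at 37 deg C.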
MCF10A rereplic: induces DNA re-replication in MCF 10a normal breast cells | hit rate 2.9% among 350,000 | MCF 10A DNA re-replication, Hoechst nuclear intensity, 48 h | AID 624296 | Potency, µM (series often up to 46.1 µM), without a hit: top-dose activity, positive = re-replication, hits mostly activators; further: potency means the concentration at half of the fitted maximal effect; % of control where 0% means no effect; nearly all actives have a fitted effect of over 50% in size
SW480 rerep: induces DNA re-replication in SW480 colon adenocarcinoma cells. Potency, µM (titrated, usually from 46.1 µM), inactives show top-dose re-replication activation, actives largely listed as activators. AID 624297. hit rate 1.8% among 340,000. SW480 DNA re-replication, Hoechst DNA content imaging, 48 h; further: potency means the concentration at half of the fitted maximal effect; % of control where 0% means no effect; nearly all actives have a fitted effect of over 55% in size
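Compounds, transferred as 23 nL by pin tool, were incubated with cells for 48 hr; DNA content per nucleus was then quantified by Hoechst staining and fluorescence plate imaging.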
Starred values were filed as active, the others as inactive; ? = inconclusive; nt = no result given. Unless noted, the call rests on the fitted dose curve; in most records, active means well fitted curve in the direction sought with a large enough effect; inconclusive means small, poorly fitted or top-dose-only effect, or another doubt; inactive means no such curve, though single readings can be large; an effect the other way counts as inactive or inconclusive.

SMILES	Giardia killer	Vif-A3F inh	IL-1B inflam inh	Vif-APOBEC3G blk	MCF10A rereplic	SW480 rerep
COc1c(C(=O)Nc2ccc(Br)cn2)ccc2ccccc12	17.7	-1.4%	51.5	-9.3%	5.8%	1.4%
COc1ccc(-c2ccc(OC)c(C3C4C=CCC(C)C4C(=O)N3Cc3ccccc3)c2)cc1 (centres undefined)	7.4	nt	nt	-4.2%	nt	nt
COc1ccc(-c2noc(-c3ccc(NC4CCCCC4)c([N+](=O)[O-])c3)n2)cc1	nt	0.0%	nt	-2.4%	nt	nt
CC(=O)NC(Cc1ccccc1)C(=O)N1CCN(C(=S)NCC(C)C)CC1 (centres undefined)	-5.9	-1.6%	-2.4	-12.2%	-3.6%	-14.1%
Cc1ccc(/C=C2\SC(=S)N(C3CCS(=O)(=O)C3)C2=O)cc1 (centres undefined)	29.8	?	-24.3	-2.7%	11.5%	0.0052µM*
CCOC(=O)c1c(CSc2ccccc2)oc2ccc(O)cc12	-4.4	0.3%	4.2	-11.5%	18.4µM*	0.3%
O=C1/C(=C/c2ccc(O)cc2)CCc2ccc([N+](=O)[O-])cc21	-6.6	0.9%	?	-1.3%	-1.2%	-8.4%
Cc1cccc(NC(=O)NCCc2ccc(Cl)cc2)c1	23.3	-19.0%	-18.3	-3.1%	3.9%	2.6%
CCCOc1cccc(C(=O)N(Cc2cc(OC)c(OC)c(OC)c2)C2CCS(=O)(=O)C2)c1 (centres undefined)	nt	-1.9%	nt	5.4%	nt	nt
COc1ccc(OC)c(NC(=O)Nc2nc(CN)cs2)c1	nt	nt	-7.7	-1.7%	nt	nt
COc1ccc(NC(=O)CSc2nc3c([nH]c4ccccc43)c(=O)n2-c2ccccc2)c(OC)c1	nt	-3.7%	nt	-15.9%	nt	nt
c1ccc(-c2ccc(CNC3CC3)cc2)cc1	1.4	-4.0%	-87.3*	-3.1%	5.9%	-0.5%
Cc1cc(N=Cc2c(O)ccc3cc(Br)ccc23)no1	-17.8	?	19.2	-5.8%	13µM*	-693.1%
Cc1cc(C)c(NC(=O)C2CCCN(C(=O)c3cnn(-c4ccccc4)c3-n3cccc3)C2)c(C)c1 (centres undefined)	nt	-0.6%	nt	5.6%	nt	nt
O=C1CC(/C=C/c2ccccn2)=Nc2ccccc2N1	13.1	-10.3%	-75.0*	-6.8%	-1.4%	?
CCCCOCCCNC(=O)C[C@@H]1C[C@@]2(C(=O)OCC)CCC=C2N(Cc2ccc(Cl)cc2Cl)C1=O	nt	nt	-89.4*	nt	nt	nt
O=C1CC(Sc2nnnn2-c2ccccc2)C(=O)N1c1cccc(Cl)c1 (centres undefined)	-8.9	nt	-7.2	-29.8%	?	?
COc1ccc(N(C(=O)CCl)C(C(=O)NCCc2ccccc2)c2cccs2)cc1 (centres undefined)	5.9	?	-108.0*	-24.6%	?	3.26µM*
CCOC(=O)/C=C1\SCC(=O)N1CC(=O)Nc1ccc2c(c1)CCC2	17.3	-5.3%	10.5	1.4%	9.2µM*	?
CO/N=C/c1ccc(OC)c(Oc2nc(OC)cc(OC)n2)c1	-5.8	-16.8%	32.4	?	16.4µM*	18.4µM*
O=C(O)c1cc2nc(-c3ccccc3)cc(-c3ccccc3)n2n1	-7.2	-4.3%	48.2	1.0%	1.2%	0.7%
COc1ccccc1CNS(=O)(=O)c1cc(C(=O)Nc2cccc(C(F)(F)F)c2)ccc1F	nt	1.3%	nt	9.8%	nt	nt
CCCC(=O)OCCNc1cc(Sc2nc3ccccc3[nH]2)c2nonc2c1[N+](=O)[O-]	-6.1	-2.9%	-103.9*	?	?	?
C=CCSc1nc2ccccc2n1C(=O)/C=C/c1ccc(OC)c(OC)c1	3.5	-0.2%	-101.8*	-8.0%	4.11µM*	?
N#C/C(=C\c1ccccc1)C(=O)NC1CC1	4.4	-8.7%	41.4	6.0%	0.8%	-4.9%
SMILES	Giardia killer	Vif-A3F inh	IL-1B inflam inh	Vif-APOBEC3G blk	MCF10A rereplic	SW480 rerep
Cc1ccc(Cl)cc1N1CCN(C(=S)NCc2ccco2)CC1	26.1	1.3%	-82.4*	-3.1%	?	4.8%
O=C1CC(N(CCc2ccccc2)C(=S)Nc2ccccc2)C(=O)N1c1ccc(F)cc1 (centres undefined)	24.4	-10.1%	-16.9	-7.4%	18.4µM*	22.0%
COC(=O)Cn1c(=NC(=O)c2ccc(S(=O)(=O)N3CCc4ccccc4C3)cc2)sc2cc(OC)ccc21	-1.8	-12.0%	5.8	7.6%	?	1.5%
S=C(NCc1ccncc1)Nc1cc(Cl)cc(Cl)c1	0.4	-0.5%	-54.2*	3.5%	8.7%	?
O=c1c2ccccc2sn1-c1ccc(S(=O)(=O)N2CCCC2)cc1	1.4	-2.5%	-102.0*	-4.6%	24.7%	-2.0%
CCN(C(=O)CCN1C(=O)/C(=C/c2ccccc2)SC1=S)C1CCS(=O)(=O)C1 (centres undefined)	11.6	1.0%	-82.8*	5.7%	?	?
N#Cc1c[nH]n2c(NC3CCCCC3)c(-c3ccccc3F)nc12	nt	-3.1%	nt	0.4%	nt	nt
Cc1ccc(-c2cc(-c3ccccc3)c3c(N)c(S(C)(=O)=O)sc3n2)cc1	-8.5	-1.8%	?	-6.5%	?	11.6µM*
CCc1ccc(-c2cc(C)no2)cc1S(=O)(=O)NCc1ccc(OC)cc1	nt	-4.6%	nt	-16.2%	nt	nt
C#CCn1c(=NC(=O)c2ccc(S(=O)(=O)N3CCc4ccccc4C3)cc2)sc2cc(S(N)(=O)=O)ccc21	11.9	?	41.3	?	4.11µM*	?
COc1ccc(SC[C@H](C)CN2CC[C@H](C(C)(C)C)CCC2=O)cc1	?	-4.4%	-91.9*	-18.3%	?	0.7%
O=C(Nc1cccc(-c2cn3ccccc3n2)c1)c1cc2ccccc2oc1=O	3.6	-6.9%	-80.3*	2.3%	?	-5.0%
COc1cc(CNCCCN2CCOCC2)cc(Br)c1OCc1ccc(Cl)cc1	-14.2	11.4%	0.0	-20.9%	13µM*	-2.9%
O=c1c2c([N+](=O)[O-])cc([N+](=O)[O-])cc2sn1-c1ccc(Br)cc1	-26.0	0.0%	-17.9	-3.0%	12.5%	?
CC(C)c1ccc(/C=c2\sc3n(c2=O)C(N)=C(C#N)C(c2ccc(C(C)C)cc2)C=3C(N)=O)cc1 (centres undefined)	1.8	-2.8%	29.6	-0.2%	1.3µM*	?
CC(O)COCC1OC2OC3C(COCC(C)O)OC(OC4C(COCC(C)O)OC(OC5C(COCC(C)O)OC(OC6C(COCC(C)O)OC(OC7C(COCC(C)O)OC(OC8C(COCC(C)O)OC(OC1C(OCC(C)O)C2OCC(C)O)C(OCC(C)O)C8OCC(C)O)C(OCC(C)O)C7OCC(C)O)C(OCC(C)O)C6OCC(C)O)C(OCC(C)O)C5OCC(C)O)C(OCC(C)O)C4OCC(C)O)C(OCC(C)O)C3OCC(C)O (centres undefined)	nt	nt	nt	2.4%	nt	nt
CN(C(=O)CSc1cn(CC(=O)N2CCCCC2)c2ccccc12)c1ccccc1	nt	-2.6%	nt	-2.8%	nt	nt
COc1ccc(OC)c(CCNC(=O)c2c(C)nn(-c3ccc(F)cc3)c2-n2cccc2)c1	nt	-0.9%	nt	-1.8%	nt	nt
COc1cccc(C(=O)Nc2ccc3nc(SCC(=O)N4CCc5ccccc54)sc3c2)c1	nt	-12.8%	nt	-5.4%	nt	nt
CN(Cc1ccccc1)S(=O)(=O)c1ccc(NC(=S)NC(=O)C2CCCC2)cc1	-5.5	-1.1%	8.1	-15.8%	14.6µM*	3.26µM*
O=C(CSc1ncc(CO)n1Cc1ccccc1)Nc1ccc(C(F)(F)F)cc1	nt	11.9%	nt	-10.1%	nt	nt
Cc1cc(Cl)n2nc(C)c(-c3ccc(Cl)cc3)c2n1	-6.2	3.0%	-98.6*	-21.1%	16.4µM*	?
